# BAZ2B inh: blocks human BAZ2B. AlphaScreen BAZ2B-H3K14Ac peptide displacement. Potency, µM (highest dose often 114 µM), inactives show at the top dose activity change, negative = inhibition, actives largely listed as inhibitors. actives 4.4% (n = 360,000); also: potency is read from the fitted curve at half-maximal effect; % is scaled to controls: 0 for no effect and ±100 for the full control effect; nearly all actives have a fitted effect of over 60% in size
#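 Protein-peptide AlphaScreen: BAZ2B 50 nM, b-H3K14Ac 50 nM, 1x PBS pH 7.4 + 0.01% Tween-20. Preincubation 30 min RT; cpd 30 min RT (top 110 uM); beads 20 min RT, light-protected.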
# JMJD2A Tudor: blocks the human JMJD2A Tudor domain; actives 4.4% (n = 390,000); AID 504339; Potency, µM (series often up to 114 µM), without a hit: top-dose activity change, negative = inhibition, actives largely listed as inhibitors; O75164; AlphaScreen JMJD2A-Tudor / H3K4me3 peptide binding; also: potency is read from the fitted curve at half-maximal effect; % is scaled to controls: 0 for no effect and ±100 for the full control effect; nearly all actives have a fitted effect of over 50% in size
# G9a inh: G9a (human) methyltransferase inhibition; actives 8.8% (n = 350,000); G9a H3K9 monomethylation, AlphaScreen, 2 h; AID 504332; Potency, µM (series often up to 102 µM), without a hit: at the highest dose activity, negative = inhibition, actives largely listed as inhibitors; also: potency is read from the fitted curve at half-maximal effect; % is scaled to controls: 0 for no effect and ±100 for the full control effect; nearly all actives have a fitted effect of over 75% in size
#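 G9a (20 nM) was preincubated 15 min with compound, then reacted 2 h at room temperature with 500 nM biotin-H3K9 peptide and 20 µM SAM. Monomethyl-H3K9 detected by AlphaScreen using anti-H3K9me1 antibody.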
# PI5P4Ka inh: inhibitors of human PI5P4K alpha; P48426; PI5P4Kalpha enzyme, ADP-Glo luminescence, 60 min; hits give low values; max response, %; actives 1.2% (n = 330,000); AID 652105; active = max response of -50% or lower; inconclusive = between -30% and -50%; inactive = -30% or higher; also: value at the top dose of about 77 µM; % is scaled to controls: 0 for no effect and ±100 for the full control effect
#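 ADP-Glo luminescence end-point read after a 60 min room-temperature kinase reaction of PI5P4Kalpha plus substrate, initiated with ATP at 5 microM final. Buffer: 0.038 M HEPES pH 7.4, EGTA, 0.1% CHAPS, 5% DMSO.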
# PLK1 PBD inh: blocks phosphopeptide binding to human PLK1 polo-box domain; Plk1 PBD binding of FITC phosphopeptide, fluorescence polarization; AID 720504; actives 2.8% (n = 360,000); P53350; Potency, µM, for the others: max response, negative = inhibition, actives largely listed as inhibitors; also: potency is read from the fitted curve at half-maximal effect; series mostly up to about 57 µM; % is scaled to controls: 0 for no effect and ±100 for the full control effect; nearly all actives have a fitted effect of over 65% in size
# Target sequence (P53350 whole entry, looked up, the tested form may be a part): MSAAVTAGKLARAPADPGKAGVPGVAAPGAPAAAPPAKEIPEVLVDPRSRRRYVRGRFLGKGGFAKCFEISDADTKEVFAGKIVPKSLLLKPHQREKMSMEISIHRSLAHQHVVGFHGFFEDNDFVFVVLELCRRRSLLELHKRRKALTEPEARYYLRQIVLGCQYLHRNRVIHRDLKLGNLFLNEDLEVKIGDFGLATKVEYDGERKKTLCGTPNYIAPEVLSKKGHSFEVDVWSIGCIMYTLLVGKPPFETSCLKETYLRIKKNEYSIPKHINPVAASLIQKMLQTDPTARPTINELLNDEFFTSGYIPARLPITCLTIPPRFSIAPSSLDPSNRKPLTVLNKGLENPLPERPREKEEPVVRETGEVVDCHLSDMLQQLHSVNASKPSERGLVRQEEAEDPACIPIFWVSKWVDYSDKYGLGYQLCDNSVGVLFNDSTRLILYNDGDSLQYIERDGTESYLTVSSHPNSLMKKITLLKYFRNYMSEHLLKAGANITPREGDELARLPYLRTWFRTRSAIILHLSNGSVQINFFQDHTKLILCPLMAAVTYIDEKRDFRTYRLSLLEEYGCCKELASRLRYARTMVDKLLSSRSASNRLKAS
# HP1b chromo inh: blocks HP1-beta chromodomain binding to methylated histone tails | actives 0.56% (n = 390,000) | AID 540317 | Potency, µM (doses to about 114 µM), without a hit: at the highest dose activity change, negative = inhibition, usual class: inhibitors | AlphaScreen HP1-beta / biotin-H3K9me3 peptide binding | P83916; also: potency is read from the fitted curve at half-maximal effect; nearly all actives have a fitted effect of over 70% in size
#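 AlphaScreen: HP1-beta (50 nM) preformed 30 min with biotin-H3(1-18)K9me3 peptide (50 nM) in PBS pH 7.4, 0.01% Tween-20. Compound added for 30 min at RT, then streptavidin donor/nickel chelate acceptor beads (10 ug/mL) for 30 min.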
# An asterisk follows results filed as active; ? = inconclusive; · = not tested or not shown; [ ] = remark or other dose. Rows were chosen to be rich in hits. Some 12% of all compounds tested hit in one or more screens of this group. Unless noted, calls follow the shape of the dose curve; as a rule, active = well fitted curve in the direction sought with a large enough effect; inconclusive = small, poorly fitted or top-dose-only effect, or another doubt; inactive = no such curve, though single readings can be large; an effect the other way counts as inactive or inconclusive.
SMILES,BAZ2B inh,JMJD2A Tudor,G9a inh,PI5P4Ka inh,PLK1 PBD inh,HP1b chromo inh
Cc1cc(/C=C2\NC(=O)NC2=O)c(C)n1-c1ccc(N2CCOCC2)cc1,-33%,?,·,0,-6%,-36%
O=C(NNc1cccc(Cl)n1)c1ccc(Cl)nc1,12%,?,12%[59 µM],-4,-9%,39%
COCCn1c(C)cc(O)c(C(c2ccccc2)N2CCC(C)CC2)c1=O (stereo not drawn),1%,-24%,-22%[59 µM],·,·,7%[57 µM]
O=C(Nc1cccc(-c2ccc(N3CCCCC3)nn2)c1)c1ccco1,-26%,-16%,50µM*,-4,-8%,10%
CCOC(=O)c1[nH]c2ccc(OC)cc2c1NC(=O)c1ccccc1C(=O)O,-7%,-19%,45µM*,-2,-7%,50%
COCOCCn1cc(CN2CCS(=O)(=O)N(Cc3ccc(-c4ccc(OC)c(OC)c4)cc3)C(CC(C)C)C2=O)nn1 (stereo not drawn),·,·,·,-14,-3%,·
Cc1cc2cc(CNC(=O)c3ccc4c(c3)OCO4)ccc2[nH]1,?,-34%,50µM*,·,-4%,-8%
Cc1cc(C)c2c(N=NN(C)C)[nH]nc2n1,5%,-6%,45µM*,2,?,31%
O=C(Nc1ccc(S(=O)(=O)Nc2ncccn2)cc1)c1ccccc1,4%,5%,-7%,2,9%,50%
Cc1ccc(-c2nc3nc4ccccc4nc3n2Cc2ccco2)cc1,5%,-23%,?,-12,-15%,10%
CCOC(=O)c1cc([N+](=O)[O-])cc([N+](=O)[O-])c1Sc1ncnc2nc[nH]c12,·,-31%,·,-5,21µM*,12%
Clc1cc(Br)ccc1OCCCn1ccnc1,50µM*,22µM*,?,2,-1%,?
CCOc1ccc(S(=O)(=O)N(C(C)=O)c2ccc3oc(C)c(C(=O)OC)c3c2)cc1,-1%,-2%,1%[59 µM],·,·,19%
CCCCN1CCCc2cc(CN(CCCN3CCOCC3)C(=O)Nc3ccc(OCC)cc3)ccc21,-26%,13µM*,?,·,·,?
O=S(=O)(c1ccccc1)N1CCN(c2nc(C3CC3)nc3ccccc23)CC1,·,-21%,·,·,·,·
COC(=O)c1cc2c(=O)c3ccccc3oc2nc1/C=C/N(C)C,-1%,18%,1%,-7,24%,47%
CCn1c(NCc2ccccn2)nc2ccccc21,56µM*,-6%,8.9µM*,2,2%,30%
COc1ccc2oc(=O)c(C(=O)OCc3ccccc3)cc2c1,-7%,6%,28µM*,3,?,2%
CCN(CC)c1ccc(/C=N/N2CCN(c3ccccc3OC)CC2)cc1,32µM*,32µM*,8.9µM*,3,-2%,14µM*
CN(C)c1ccc(-c2nc(NCCc3cnc[nH]3)c3ccccc3n2)cc1,·,·,1%[0.501 µM],·,·,·
CNS(=O)(=O)c1cc(C(=O)O)ccc1OC,-17%,13µM*,8%,-25,27µM*,12%
Cc1c(C)n(C)c2ccc(C(=O)NCCCN(C)C3CCCCC3)cc12,25µM*,?,50µM*,7,-8%,1%
Cc1ccc(NCc2ccccc2F)cc1,-35%,0%,?,-7,4%,21%
Cc1ccc(S(=O)(=O)c2nc(Nc3ccccc3C#N)sc2Cl)cc1,-5%,11%,7.9µM*,-3,-5%,41%
Cc1c(CC(=O)O)c(=O)oc2c(C)c(OCc3ccccc3Br)ccc12,50µM*,?,-10%,2,-26%,27%
SMILES,BAZ2B inh,JMJD2A Tudor,G9a inh,PI5P4Ka inh,PLK1 PBD inh,HP1b chromo inh
Cc1cc(C(=O)N/N=C/c2ccc3c(c2)OCO3)c(C)o1,-29%,-12%,-3%,1,-1%,18%
COCCN1C(=O)C(=O)/C(=C(/O)c2cccc(OC)c2)C1c1ccncc1 (stereo not drawn),-17%,?,50µM*,-6,-9%,6%
COc1ccc(C(=O)COC(=O)/C=C/c2ccccc2)c(OC)c1,50µM*,-6%,15%[12.7 µM],-61*,-10%,17%
Nc1ncc(S(=O)(=O)N2CCN(c3ccccc3)CC2)cn1,-13%,-34%,6%[59 µM],·,·,8%[57 µM]
O=C(Nc1cccc([N+](=O)[O-])c1)c1ccc(-c2ccccc2)cc1,0%,-16%,11%[59 µM],0,-23%,4%
COC1=C(Nc2ccccc2OC)C(=O)c2ccccc2C1=O,8.9µM*,45µM*,-161%[59 µM],0,1%,35µM*
CC(=O)Nc1nc(=S)n(-c2ccccc2)[nH]1,?,18µM*,4µM*,·,27µM*,?
C[N+]1(C2CCC3CCCC2C3O)CCCCC1 (stereo not drawn),-12%,20µM*,?,-3,-11%,7%
COc1ccc(NC(=S)N(CCc2c(C)[nH]c3ccc(C)cc23)Cc2cccs2)cc1,?,?,50µM*,3,-1%,11%
COc1ccc(CN2CCSCC2)c(OC)c1C,79µM*,4µM*,10µM*,-1,7%,?
O=C(Cc1n[nH]c(=O)c2ccccc12)NC(c1ccccc1)c1ccccc1,-12%,-9%,14%[59 µM],3,-4%,64%
COc1ccc(-n2c(=O)c(-c3cccs3)nc3cnc(N4CCN(C)CC4)nc32)cc1,·,·,1%[0.501 µM],·,·,·
Cc1cccc2nc(CSc3nncn3-c3ccccc3)cn12,-9%,-15%,40µM*,-3,-6%,34%
O=C(CSc1ccccc1)OCC(=O)N1CCN(C(=O)c2ccco2)CC1,12%,-14%,22%[12.7 µM],-8,-12%,31%
COCCCNCCOCCOc1ccc(Cl)cc1C(C)(C)C,?,20µM*,8.9µM*,10,-2%,-34%
C=CCc1c(C)nc2c(C)cccc2c1SC(=N)N,-2%,18%,·,17,-2%,65%
Cn1c(CCC(=O)O)nc2cc(S(=O)(=O)N3CCCCC3)ccc21,-19%,-27%,?,-19,27µM*,-26%
O=C1CC(c2ccccc2)CC(=O)C1CS(=O)(=O)c1ccccc1 (stereo not drawn),-32%,-20%,3.2µM*,?,-25%,45%
Cc1ccc(/C=C/C(=O)Nc2ccccc2C(N)=O)o1,-2%[57.1 µM],-18%,10µM*,·,·,5%

# Bioassay records (PubChem)
